CYP2C9 inhib = blockers of cytochrome P450 2C9 activity – biochemical, luminescence, ADME assay, primary screen. CYP2C9 Supersomes, luciferin-H conversion. 96,000 compounds, 20% hits. inhibition, % at 5 µM. AID 777, 2007. P11712;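 active means blocking of liver enzyme CYP2C9 beyond about 50% at 5 µM, limit read from the data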
Target sequence (P11712 whole entry, looked up): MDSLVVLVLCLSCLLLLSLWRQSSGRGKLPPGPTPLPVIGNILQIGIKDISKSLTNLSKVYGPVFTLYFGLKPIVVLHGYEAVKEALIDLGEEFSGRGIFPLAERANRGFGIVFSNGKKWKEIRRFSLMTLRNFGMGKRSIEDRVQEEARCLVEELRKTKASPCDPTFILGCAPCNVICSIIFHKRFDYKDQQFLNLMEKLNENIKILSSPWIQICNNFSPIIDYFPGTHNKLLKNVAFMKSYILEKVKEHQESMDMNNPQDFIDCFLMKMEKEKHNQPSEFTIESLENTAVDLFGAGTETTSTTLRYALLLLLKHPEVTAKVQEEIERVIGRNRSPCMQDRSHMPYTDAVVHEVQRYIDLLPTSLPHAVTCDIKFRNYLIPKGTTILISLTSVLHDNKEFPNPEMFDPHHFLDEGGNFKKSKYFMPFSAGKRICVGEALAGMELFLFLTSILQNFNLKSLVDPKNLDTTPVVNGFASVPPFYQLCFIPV
CYP2C9 activ = human CYP2C9 activators, primary screen, biochemical, luminescence; 96,000 compounds, 1.4% hits; recombinant CYP2C9, luciferin-H conversion; hits give high values; factor 1 = untreated enzyme, 0 = blocked; activation factor at 5 µM; AID 1024, 2008;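 active means activation factor of 2 or more for CYP2C9 at a 5 µM dose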;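 further: 0 = sulfaphenazole-blocked wells and 1 = vehicle-only wells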
Cav32 inh = Cav3.2 calcium influx blockers – cell-based, Fluo-4 calcium fluorescence, FDSS, MLSMR library, primary screen; Cav3.2-expressing cells; hits give low values; Voltage-dependent T-type calcium channel subunit alpha-1H (Homo sapiens), O95180; B-score at 10 µM; AID 449739, 2010; 100,000 compounds, 4% hits;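 active means single-dose well whose peak fluorescence ratio is a statistical outlier from its plate by either plate-standardised score or position-corrected B-score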
CYP2C19 inh = blockers of cytochrome P450 2C19 activity – biochemical, luminescence, ADME assay, primary screen; P33261; CYP2C19 Supersomes, luciferin-H EGE luminescence, 30 min; inhibition, % at 5 µM; 96,000 compounds, 21% hits;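 active means CYP2C19 inhibition above a set limit at 5 µM in the primary screen, cut at about 50% in these data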;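 further: plate controls were negative control wells for no effect and 2.5 mM tranylcypromine positive control for full effect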
CYP2C19 act = human CYP2C19 activators, primary screen, biochemical, luminescence | Cytochrome P450 2C19 (Homo sapiens), P33261 | recombinant CYP2C19, luciferin-H EGE luminescence; hits give high values; 0 = fully inhibited enzyme, 1 = untreated enzyme | activation factor at 5 µM | 96,000 tested, under 10 active | AID 1025, 2008;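 active means activation factor of at least 2 at 5 µM in the primary screen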;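 further: 0 = wells with 2.5 mM tranylcypromine and 1 = vehicle-only wells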
* hit, by the source's call. Rows were chosen to be rich in hits. Some 27% of all compounds tested hit in one or more screens of this group.

What do the screens show for `Cc1nc2nc[nH]n2c(=O)c1NC(=O)c1c(-c2ccccc2Cl)noc1C`?
CYP2C9 inhib: 39; CYP2C9 activ: 0.6; Cav32 inh: -0.095; CYP2C19 inh: 5; CYP2C19 act: 1

How did O=C(NNc1cccc(Cl)n1)Nc1cccc(Cl)c1 do in these assays?
CYP2C9 inhib: 17; CYP2C9 activ: 0.8; Cav32 inh: 0.073; CYP2C19 inh: 72*; CYP2C19 act: 0.3

What do the screens show for `CCOC(=O)c1[nH]c2ccccc2c1CCCN1C(=O)c2ccccc2C1=O`?
CYP2C9 inhib: 86*; CYP2C9 activ: 0.1; Cav32 inh: -1.1; CYP2C19 inh: 79*; CYP2C19 act: 0.2

Results for O=C(OCc1cc(=O)n2cc(Br)ccc2n1)C1COc2ccccc2O1 (stereo unspecified) ?
CYP2C9 inhib: 10; CYP2C9 activ: 0.9; Cav32 inh: -0.98; CYP2C19 inh: -4; CYP2C19 act: 1

How did CCc1nc(SC)[nH]c(=O)c1C do in these assays?
CYP2C9 inhib: 16; CYP2C9 activ: 0.8; Cav32 inh: 0.55; CYP2C19 inh: 95*; CYP2C19 act: 0

What do the screens show for `O=C(CSc1nnc(CNC(=O)c2ccccc2F)o1)c1ccc(Cl)cc1`?
CYP2C9 inhib: 54*; CYP2C9 activ: 0.5; Cav32 inh: -0.00054; CYP2C19 inh: 37; CYP2C19 act: 0.6

Results for CCn1ncc(/C=N\NC(=O)c2ccc3c(c2)c(C)c(C)n3Cc2ccccc2)c1C ?
CYP2C9 inhib: 93*; CYP2C9 activ: 0.1; Cav32 inh: -5.7*; CYP2C19 inh: 73*; CYP2C19 act: 0.3

What do the screens show for `Cc1ccc(-c2cc(C(F)F)nc(N3CCC(C)CC3)n2)cc1`?
CYP2C9 inhib: 55*; CYP2C9 activ: 0.5; Cav32 inh: 0.089; CYP2C19 inh: 12; CYP2C19 act: 0.9

How did CN(Cc1ccccc1)C(=O)CSc1nc2ccccc2c(=O)n1Cc1ccco1 do in these assays?
CYP2C9 inhib: 100*; CYP2C9 activ: 0; Cav32 inh: -3.9; CYP2C19 inh: 97*; CYP2C19 act: 0

How did CCc1ccc(CNc2ccc(O)cc2)cc1 do in these assays?
CYP2C9 inhib: 23; CYP2C9 activ: 0.8; Cav32 inh: -2.5; CYP2C19 inh: 82*; CYP2C19 act: 0.2

What do the screens show for `CC(=O)Nc1ccc(S(=O)(=O)c2ccc(N)cc2)cc1`?
CYP2C9 inhib: -6; CYP2C9 activ: 1.1; Cav32 inh: 0.53; CYP2C19 inh: 27; CYP2C19 act: 0.7

Results for COc1ccc(-c2cc3nc(C)cc(NCCO)n3n2)cc1 ?
CYP2C9 inhib: 19; CYP2C9 activ: 0.8; Cav32 inh: -0.18; CYP2C19 inh: -2; CYP2C19 act: 1

Results for COCc1cc(C)nc(SCC(=O)Nc2cccc(C)c2C)c1C#N ?
CYP2C9 inhib: -7; CYP2C9 activ: 1.1; CYP2C19 inh: 38; CYP2C19 act: 0.6

How did CCN1C(=O)c2ccccc2S(=O)c2ccc(C(=O)NC3CC3)cc21 (stereo unspecified) do in these assays?
CYP2C9 inhib: 4; CYP2C9 activ: 1; Cav32 inh: 0.09; CYP2C19 inh: 2; CYP2C19 act: 1

What do the screens show for `Cc1cc(=S)cc(C)n1CCCn1ccnc1`?
CYP2C9 inhib: 2; CYP2C9 activ: 1; Cav32 inh: -1.7; CYP2C19 inh: -8; CYP2C19 act: 1.1

How did O=C1C2(CCC13COC(c1ccc(O)cc1)OC3)COC(c1ccc(O)cc1)OC2 (stereo unspecified) do in these assays?
CYP2C9 inhib: -4; CYP2C9 activ: 1; Cav32 inh: 1.7; CYP2C19 inh: -9; CYP2C19 act: 1.1

Results for Cc1cccc(NC(=O)Cn2cccc2)c1 ?
CYP2C9 inhib: 22; CYP2C9 activ: 0.8; Cav32 inh: -0.064; CYP2C19 inh: 24; CYP2C19 act: 0.8

Results for CC1=CC(c2ccccc2)n2ncnc2N1 (stereo unspecified) ?
Cav32 inh: 0.45

What do the screens show for `O=C(COC(=O)c1cccc(S(=O)(=O)NCc2ccccc2)c1)Nc1ccccc1OC(F)F`?
CYP2C9 inhib: 21; CYP2C9 activ: 0.8; Cav32 inh: -2.4; CYP2C19 inh: 60*; CYP2C19 act: 0.4

Results for Cc1cc(N)n(-c2ccc3ccccc3c2)n1 ?
CYP2C9 inhib: 1; CYP2C9 activ: 1; Cav32 inh: 1.2; CYP2C19 inh: 12; CYP2C19 act: 0.9

Results for CC12CCC(C(=O)NCc3ccc(Cl)cc3)(OC1=O)C2(C)C (stereo unspecified) ?
CYP2C9 inhib: 46; CYP2C9 activ: 0.5; Cav32 inh: 1.6; CYP2C19 inh: 84*; CYP2C19 act: 0.2

What do the screens show for `O=C(c1ccccc1)c1ccc(N2CCNCC2)cc1`?
CYP2C9 inhib: 44; CYP2C9 activ: 0.6; Cav32 inh: 0.96; CYP2C19 inh: 77*; CYP2C19 act: 0.2

How did Cc1ccc(C(C(=O)NC2CCCC2)N(C(=O)Cc2cccs2)c2ccc3c(c2)OCCO3)cc1 (stereo unspecified) do in these assays?
CYP2C9 inhib: 14; CYP2C9 activ: 0.9; Cav32 inh: -0.72; CYP2C19 inh: 15; CYP2C19 act: 0.9

Results for O=c1c(-c2ccnn2-c2ccccc2F)cnc2n1CCS2 ?
CYP2C9 inhib: 12; CYP2C9 activ: 0.9; Cav32 inh: 0.64; CYP2C19 inh: 58*; CYP2C19 act: 0.4

How did CCSc1nc(N2CCOCC2)c2c(c1C#N)CCCC2 do in these assays?
CYP2C9 inhib: 91*; CYP2C9 activ: 0.1; Cav32 inh: -2.1; CYP2C19 inh: 70*; CYP2C19 act: 0.3

What do the screens show for `CCOC(=O)C1(CC)CC(CSc2nc3ccccc3[nH]2)OC1=O` (stereo unspecified)?
CYP2C9 inhib: 82*; CYP2C9 activ: 0.2; Cav32 inh: 0.018; CYP2C19 inh: 52*; CYP2C19 act: 0.5

What do the screens show for `COc1ccccc1N1CCN(C(=O)C2CCN(S(=O)(=O)c3ccc(Cl)cc3)CC2)CC1`?
CYP2C9 inhib: 21; CYP2C9 activ: 0.8; Cav32 inh: -1.6; CYP2C19 inh: 20; CYP2C19 act: 0.8

How did c1ccc(OCCCc2nc(-c3ccncc3)no2)cc1 do in these assays?
CYP2C9 inhib: 90*; CYP2C9 activ: 0.1; Cav32 inh: 0.18; CYP2C19 inh: 98*; CYP2C19 act: 0

How did O=C(CSc1nnc(-c2ccco2)n1Cc1ccco1)NCc1cccs1 do in these assays?
CYP2C9 inhib: 57*; CYP2C9 activ: 0.4; Cav32 inh: 0.66; CYP2C19 inh: 51*; CYP2C19 act: 0.5

How did COc1ccc2oc3ccc(OC)cc3c(=O)c2c1 do in these assays?
CYP2C9 inhib: -30; CYP2C9 activ: 1.3; Cav32 inh: 0.05; CYP2C19 inh: 2; CYP2C19 act: 1

Results for O=C(NC1(C(F)(F)F)NC(=O)N(CC2CCCCC2)C1=O)c1ccco1 (stereo unspecified) ?
CYP2C9 inhib: 31; CYP2C9 activ: 0.7; Cav32 inh: 0.12; CYP2C19 inh: 18; CYP2C19 act: 0.8

From PubChem BioAssay
